From the supplement of paper PMC11624193, “Coupling cellular drug-target engagement to downstream pharmacology with CeTEAM” (Nature Communications, 2024) come the findings set out here.

A number with no mark means an inactive call.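 Rule for the calls: active = log2 fold change beyond 2 SD from the library mean after excluding viability outliers; inactive = within 2 SD.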

This assay deals with PARP1 L713F-nLuc biosensor (HCT116) (UniProt P09874). Description: PARP1 L713F-nLuc/akaLuc ratio relative to DMSO control (biosensor stabilization) (fold change); higher = more PARP1 biosensor stabilization (target engagement / stabilizer), active = hit call of the paper. As to conditions: stock concentration (mM; final µM = stock mM x 1): 10; 24 h.
Chain of PARP1 L713F-nLuc biosensor (HCT116) (P09874 whole entry L713F, looked up): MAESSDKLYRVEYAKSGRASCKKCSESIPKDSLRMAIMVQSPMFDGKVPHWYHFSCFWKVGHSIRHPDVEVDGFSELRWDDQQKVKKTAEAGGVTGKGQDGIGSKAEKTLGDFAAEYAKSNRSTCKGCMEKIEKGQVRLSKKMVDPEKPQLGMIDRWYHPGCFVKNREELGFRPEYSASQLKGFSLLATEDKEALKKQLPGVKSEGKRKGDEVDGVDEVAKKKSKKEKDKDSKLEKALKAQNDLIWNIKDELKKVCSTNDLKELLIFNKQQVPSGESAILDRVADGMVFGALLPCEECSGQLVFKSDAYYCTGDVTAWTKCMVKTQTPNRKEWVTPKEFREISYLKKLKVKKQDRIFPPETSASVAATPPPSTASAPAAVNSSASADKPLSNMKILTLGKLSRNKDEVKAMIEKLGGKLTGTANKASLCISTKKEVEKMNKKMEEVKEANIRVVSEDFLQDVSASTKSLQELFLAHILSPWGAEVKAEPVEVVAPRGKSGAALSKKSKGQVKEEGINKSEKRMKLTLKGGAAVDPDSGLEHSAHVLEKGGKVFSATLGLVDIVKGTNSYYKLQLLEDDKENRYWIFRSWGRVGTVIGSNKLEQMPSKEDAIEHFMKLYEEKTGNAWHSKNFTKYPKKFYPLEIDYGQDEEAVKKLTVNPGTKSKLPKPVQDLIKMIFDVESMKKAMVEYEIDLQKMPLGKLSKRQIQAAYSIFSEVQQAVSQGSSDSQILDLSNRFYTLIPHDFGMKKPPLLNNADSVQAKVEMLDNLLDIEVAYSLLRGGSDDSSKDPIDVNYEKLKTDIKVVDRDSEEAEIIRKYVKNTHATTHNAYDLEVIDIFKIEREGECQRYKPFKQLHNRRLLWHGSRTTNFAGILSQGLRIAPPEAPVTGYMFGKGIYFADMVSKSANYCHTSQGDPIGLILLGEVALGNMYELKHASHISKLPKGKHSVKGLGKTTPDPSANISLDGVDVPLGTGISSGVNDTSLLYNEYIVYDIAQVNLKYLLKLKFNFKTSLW
As for `COc1cccc(-n2c(=O)[nH]c3cc(Cl)n(-c4ccc(-c5cccc(OC)c5O)cc4)c3c2=O)c1`, the “PARP1 L713F-nLuc/akaLuc ratio” value was 0.814.

Take `O=c1c(-n2ccnn2)c[nH]n1-c1cc(N2CCOCC2)ncn1` [Molidustat]: the “PARP1 L713F-nLuc/akaLuc ratio” value is 0.788.

For the compound `C=CC(=O)Nc1cccc(Nc2nc(Nc3ccc(OCCOC)cc3)ncc2F)c1` [Spebrutinib (CC-292, AVL-292)], the “PARP1 L713F-nLuc/akaLuc ratio” value is 0.464.

With `Cc1cc([C@@H](C)Nc2ccccc2C(=O)O)c2nc(N3CCOCC3)cc(=O)n2c1`, the “PARP1 L713F-nLuc/akaLuc ratio” value was 0.617.

For `CCCc1cc(C)[nH]c(=O)c1CNC(=O)c1cc(-c2ccc(N3CCN(C)CC3)nc2)nc2c1cnn2C(C)C`, the “PARP1 L713F-nLuc/akaLuc ratio” value was 1.04.

For `O=C1COc2c(CCNCCN(C(=O)CCNCCc3ccc(Cl)c(Cl)c3)C3CCCCC3)ccc(O)c2N1`, the “PARP1 L713F-nLuc/akaLuc ratio” value is 1.16.

Turning to `Cc1cc(C)c(CNC(=O)c2cc(Cl)c3c(c2C)O[C@@](C)([C@H]2CC[C@H](N(C)C)CC2)O3)c(=O)[nH]1` [Valemetostat (tosylate)], the “PARP1 L713F-nLuc/akaLuc ratio” value is 1.05.

For `O=C(c1cccc(Cl)c1F)N1CCN(Cc2cccc(Nc3nccs3)n2)CC1`, the “PARP1 L713F-nLuc/akaLuc ratio” value is 1.61.

As to `CC(C)N(C[C@H]1O[C@@H](n2cnc3c(N)ncnc32)[C@H](O)[C@@H]1O)[C@H]1C[C@@H](CCc2nc3cc(C(C)(C)C)ccc3[nH]2)C1` [Pinometostat], the “PARP1 L713F-nLuc/akaLuc ratio” value is 0.649.

On to `O=C(c1ccc(F)c(F)c1Nc1ccc(I)cc1F)N1CC(O)([C@@H]2CCCCN2)C1` [Cobimetinib (GDC-0973, RG7420)], for which the “PARP1 L713F-nLuc/akaLuc ratio” value is 0.687.
